Measurements reported in the supplement of paper PMC11732987, “Enantioselective OTUD7B fragment discovery through chemoproteomics screening and high-throughput optimisation” (Communications Chemistry, 2025).
A number with no mark means an inactive call.

What was measured:
Assay in all cases: log2 ratio of Biotin-Ahx-Ub-VS probe labelling (fragment/DMSO); higher = less target engagement (more negative = stronger competition), active = hit call of the paper (q ≤ 0.05, log2 ratio ≤ -1)
Conditions in all cases: compound concentration: 200 uM; treatment time: 3 h
ALG13 = target: T1, ALG13 (UniProt Q9NP73)
T1 sequence (whole entry): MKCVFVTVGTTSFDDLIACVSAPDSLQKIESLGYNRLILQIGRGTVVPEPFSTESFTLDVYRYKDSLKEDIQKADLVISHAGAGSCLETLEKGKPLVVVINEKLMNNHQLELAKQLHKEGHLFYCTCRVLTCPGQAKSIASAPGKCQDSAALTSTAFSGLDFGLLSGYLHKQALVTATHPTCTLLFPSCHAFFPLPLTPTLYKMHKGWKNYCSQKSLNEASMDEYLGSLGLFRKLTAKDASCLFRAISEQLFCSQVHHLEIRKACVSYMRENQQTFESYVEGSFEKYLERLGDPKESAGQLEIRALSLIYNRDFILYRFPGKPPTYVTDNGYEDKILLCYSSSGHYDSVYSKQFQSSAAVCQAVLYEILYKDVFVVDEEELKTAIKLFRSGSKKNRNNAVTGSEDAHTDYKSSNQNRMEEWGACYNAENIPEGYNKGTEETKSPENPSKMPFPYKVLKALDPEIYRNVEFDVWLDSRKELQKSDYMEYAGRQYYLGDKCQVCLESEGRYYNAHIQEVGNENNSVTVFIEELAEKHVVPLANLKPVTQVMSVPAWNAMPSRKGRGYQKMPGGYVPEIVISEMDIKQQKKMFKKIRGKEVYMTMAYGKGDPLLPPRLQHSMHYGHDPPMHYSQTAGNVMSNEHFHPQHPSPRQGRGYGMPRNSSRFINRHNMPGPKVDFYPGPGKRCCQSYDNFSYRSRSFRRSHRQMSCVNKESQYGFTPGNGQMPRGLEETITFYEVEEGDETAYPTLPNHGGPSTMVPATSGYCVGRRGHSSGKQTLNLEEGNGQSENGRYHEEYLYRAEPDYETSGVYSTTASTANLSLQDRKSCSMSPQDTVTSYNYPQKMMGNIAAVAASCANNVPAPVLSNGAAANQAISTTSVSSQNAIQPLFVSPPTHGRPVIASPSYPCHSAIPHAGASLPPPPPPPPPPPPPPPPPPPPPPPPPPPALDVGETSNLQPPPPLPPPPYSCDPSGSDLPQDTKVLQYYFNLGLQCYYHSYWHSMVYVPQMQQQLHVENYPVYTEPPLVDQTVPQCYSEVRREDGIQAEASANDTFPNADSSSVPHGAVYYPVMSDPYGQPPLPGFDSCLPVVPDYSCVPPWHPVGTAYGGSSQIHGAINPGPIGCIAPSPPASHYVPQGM
In short: (§1)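 Fragment (200 µM) or vehicle was incubated for 3 h with triplicate HEK293T lysate samples of 495 µg, which were then treated with Biotin-Ahx-Ub-VS at 0.5 µM final for 1 h. Labelled DUBs were enriched on NeutrAvidin, digested with LysC and trypsin, and analysed by diaPASEF LC-MS/MS. Values are average log2 fragment/vehicle ratios from an unpaired t-test on global-median-normalised Spectronaut label-free quantities, using proteins with ≥2 unique peptides.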

ATXN3 = ATXN3 (UniProt P54252)
In short: as §1

BAP1 = target: T2, BAP1 (UniProt Q92560)
T2 sequence (whole entry): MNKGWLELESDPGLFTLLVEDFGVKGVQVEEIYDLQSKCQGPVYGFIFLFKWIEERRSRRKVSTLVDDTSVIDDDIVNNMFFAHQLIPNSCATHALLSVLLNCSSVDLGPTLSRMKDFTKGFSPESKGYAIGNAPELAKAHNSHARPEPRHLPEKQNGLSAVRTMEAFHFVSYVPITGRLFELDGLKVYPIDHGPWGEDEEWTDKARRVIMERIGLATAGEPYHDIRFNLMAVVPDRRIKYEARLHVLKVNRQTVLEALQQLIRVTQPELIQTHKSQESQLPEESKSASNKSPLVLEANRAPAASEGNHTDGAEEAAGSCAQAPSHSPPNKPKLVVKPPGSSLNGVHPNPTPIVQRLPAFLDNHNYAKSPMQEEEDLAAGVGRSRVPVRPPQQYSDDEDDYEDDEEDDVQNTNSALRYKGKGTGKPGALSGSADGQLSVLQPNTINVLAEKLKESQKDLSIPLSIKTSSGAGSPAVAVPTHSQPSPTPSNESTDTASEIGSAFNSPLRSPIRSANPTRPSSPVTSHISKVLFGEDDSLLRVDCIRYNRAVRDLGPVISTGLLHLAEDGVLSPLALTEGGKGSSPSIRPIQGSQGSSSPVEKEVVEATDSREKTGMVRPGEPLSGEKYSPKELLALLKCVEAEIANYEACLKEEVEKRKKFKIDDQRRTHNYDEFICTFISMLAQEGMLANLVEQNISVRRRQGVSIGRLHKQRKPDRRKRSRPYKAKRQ
In short: as §1

EIF3F = EIF3F (UniProt O00303)
In short: as §1

EIF3H = EIF3H (UniProt O15372)
In short: as §1

FAM105A = target: T3, FAM105A (UniProt Q9NUU6)
T3 sequence (whole entry): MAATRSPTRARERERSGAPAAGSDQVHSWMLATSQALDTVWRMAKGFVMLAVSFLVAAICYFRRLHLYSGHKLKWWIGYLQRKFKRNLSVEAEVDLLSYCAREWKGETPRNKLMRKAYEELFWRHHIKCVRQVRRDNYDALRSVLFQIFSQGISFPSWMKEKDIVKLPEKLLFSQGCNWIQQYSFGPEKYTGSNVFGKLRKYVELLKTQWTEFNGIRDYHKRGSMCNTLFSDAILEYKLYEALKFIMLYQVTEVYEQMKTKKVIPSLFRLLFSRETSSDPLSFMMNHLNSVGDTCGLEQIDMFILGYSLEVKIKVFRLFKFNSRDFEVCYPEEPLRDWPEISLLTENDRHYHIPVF
In short: as §1

OTUB1 = OTUB1 (UniProt Q96FW1)
In short: as §1

OTUD4 = target: T4, OTUD4 (UniProt Q01804)
T4 sequence (whole entry): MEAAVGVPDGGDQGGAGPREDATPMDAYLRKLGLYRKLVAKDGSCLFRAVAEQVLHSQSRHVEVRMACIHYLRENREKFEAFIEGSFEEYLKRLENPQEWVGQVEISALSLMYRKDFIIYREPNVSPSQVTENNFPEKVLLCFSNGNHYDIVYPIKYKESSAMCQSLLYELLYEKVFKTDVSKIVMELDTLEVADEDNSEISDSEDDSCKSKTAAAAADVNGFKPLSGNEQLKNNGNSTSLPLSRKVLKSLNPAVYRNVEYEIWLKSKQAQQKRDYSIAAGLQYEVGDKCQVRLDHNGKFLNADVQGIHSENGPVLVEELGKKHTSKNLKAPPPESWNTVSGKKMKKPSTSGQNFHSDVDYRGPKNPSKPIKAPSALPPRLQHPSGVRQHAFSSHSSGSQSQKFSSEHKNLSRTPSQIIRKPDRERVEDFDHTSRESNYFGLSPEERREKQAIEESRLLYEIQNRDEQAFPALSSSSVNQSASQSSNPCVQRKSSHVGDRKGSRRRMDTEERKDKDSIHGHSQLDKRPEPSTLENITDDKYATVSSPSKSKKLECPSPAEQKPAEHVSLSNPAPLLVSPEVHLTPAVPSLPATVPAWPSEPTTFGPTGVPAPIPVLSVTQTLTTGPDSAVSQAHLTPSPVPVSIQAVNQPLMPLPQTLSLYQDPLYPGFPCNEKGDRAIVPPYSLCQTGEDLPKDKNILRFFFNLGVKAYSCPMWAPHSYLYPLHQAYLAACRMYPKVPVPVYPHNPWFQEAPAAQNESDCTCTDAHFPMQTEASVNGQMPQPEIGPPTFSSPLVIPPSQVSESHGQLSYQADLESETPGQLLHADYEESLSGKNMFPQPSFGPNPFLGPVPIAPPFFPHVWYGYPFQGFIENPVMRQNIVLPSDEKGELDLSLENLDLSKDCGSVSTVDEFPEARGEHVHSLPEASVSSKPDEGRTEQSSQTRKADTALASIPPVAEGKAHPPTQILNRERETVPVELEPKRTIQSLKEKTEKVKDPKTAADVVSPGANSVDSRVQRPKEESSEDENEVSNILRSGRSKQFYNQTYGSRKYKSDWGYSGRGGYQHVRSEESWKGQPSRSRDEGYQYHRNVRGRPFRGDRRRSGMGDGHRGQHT
In short: as §1

OTUD5 = target: T5, OTUD5 (UniProt Q96G74)
T5 sequence (whole entry): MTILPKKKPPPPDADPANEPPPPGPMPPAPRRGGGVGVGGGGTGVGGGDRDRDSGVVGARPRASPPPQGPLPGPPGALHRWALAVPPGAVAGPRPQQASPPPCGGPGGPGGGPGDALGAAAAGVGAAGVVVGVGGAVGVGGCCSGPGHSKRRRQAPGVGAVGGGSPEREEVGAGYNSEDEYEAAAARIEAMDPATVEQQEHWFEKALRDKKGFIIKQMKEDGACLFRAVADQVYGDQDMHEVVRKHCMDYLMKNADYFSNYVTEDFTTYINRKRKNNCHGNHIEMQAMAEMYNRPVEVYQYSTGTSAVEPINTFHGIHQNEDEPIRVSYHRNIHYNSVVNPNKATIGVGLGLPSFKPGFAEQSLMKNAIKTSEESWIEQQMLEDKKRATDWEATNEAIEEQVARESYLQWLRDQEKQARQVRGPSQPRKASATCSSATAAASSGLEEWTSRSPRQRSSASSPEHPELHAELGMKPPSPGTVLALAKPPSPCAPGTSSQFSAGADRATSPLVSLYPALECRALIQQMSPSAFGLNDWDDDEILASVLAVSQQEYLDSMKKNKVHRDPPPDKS
In short: as §1

Chain of OTUB1 (Q96FW1 whole entry): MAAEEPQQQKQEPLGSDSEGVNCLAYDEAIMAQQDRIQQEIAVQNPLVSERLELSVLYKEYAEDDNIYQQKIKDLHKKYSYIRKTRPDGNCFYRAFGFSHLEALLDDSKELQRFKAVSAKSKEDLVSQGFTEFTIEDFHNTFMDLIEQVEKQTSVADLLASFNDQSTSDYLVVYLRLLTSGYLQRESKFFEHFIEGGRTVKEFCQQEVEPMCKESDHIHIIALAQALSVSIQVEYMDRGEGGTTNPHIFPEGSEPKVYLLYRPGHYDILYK
Chain of ATXN3 (P54252 whole entry): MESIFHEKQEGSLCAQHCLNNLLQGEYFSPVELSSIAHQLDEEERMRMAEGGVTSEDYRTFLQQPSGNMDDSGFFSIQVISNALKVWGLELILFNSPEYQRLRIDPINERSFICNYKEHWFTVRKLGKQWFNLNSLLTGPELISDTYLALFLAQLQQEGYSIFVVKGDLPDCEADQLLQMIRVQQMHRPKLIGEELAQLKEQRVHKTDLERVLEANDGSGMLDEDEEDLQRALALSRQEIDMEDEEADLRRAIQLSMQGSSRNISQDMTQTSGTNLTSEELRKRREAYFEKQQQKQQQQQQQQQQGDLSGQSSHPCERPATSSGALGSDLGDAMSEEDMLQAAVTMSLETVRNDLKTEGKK
Chain of EIF3F (O00303 whole entry): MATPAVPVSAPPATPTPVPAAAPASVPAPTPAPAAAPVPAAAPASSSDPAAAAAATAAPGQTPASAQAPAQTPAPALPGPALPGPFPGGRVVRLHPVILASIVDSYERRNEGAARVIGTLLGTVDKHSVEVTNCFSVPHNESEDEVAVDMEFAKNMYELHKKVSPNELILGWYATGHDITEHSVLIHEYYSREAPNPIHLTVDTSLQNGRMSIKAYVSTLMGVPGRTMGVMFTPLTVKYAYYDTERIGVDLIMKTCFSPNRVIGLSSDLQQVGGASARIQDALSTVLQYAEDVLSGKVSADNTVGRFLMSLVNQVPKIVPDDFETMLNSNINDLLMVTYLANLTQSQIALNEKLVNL
Chain of EIF3H (O15372 whole entry): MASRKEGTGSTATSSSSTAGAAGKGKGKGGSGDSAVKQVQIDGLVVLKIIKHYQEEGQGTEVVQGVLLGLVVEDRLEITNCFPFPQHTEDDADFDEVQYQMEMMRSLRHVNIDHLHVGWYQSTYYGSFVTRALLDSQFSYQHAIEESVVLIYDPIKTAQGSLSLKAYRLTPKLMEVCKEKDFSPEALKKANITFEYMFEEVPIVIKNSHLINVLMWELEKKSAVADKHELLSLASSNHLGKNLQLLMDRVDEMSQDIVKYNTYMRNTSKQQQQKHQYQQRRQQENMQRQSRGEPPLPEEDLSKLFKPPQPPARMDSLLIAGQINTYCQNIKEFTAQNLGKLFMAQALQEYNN

| Structure (SMILES) | log2 ratio of Biotin-Ahx-Ub-VS probe labelling (ALG13) | log2 ratio of Biotin-Ahx-Ub-VS probe labelling (ATXN3) | log2 ratio of Biotin-Ahx-Ub-VS probe labelling (BAP1) | log2 ratio of Biotin-Ahx-Ub-VS probe labelling (EIF3F) | log2 ratio of Biotin-Ahx-Ub-VS probe labelling (EIF3H) | log2 ratio of Biotin-Ahx-Ub-VS probe labelling (FAM105A) | log2 ratio of Biotin-Ahx-Ub-VS probe labelling (OTUB1) | log2 ratio of Biotin-Ahx-Ub-VS probe labelling (OTUD4) | log2 ratio of Biotin-Ahx-Ub-VS probe labelling (OTUD5) |
| --- | --- | --- | --- | --- | --- | --- | --- | --- | --- |
| Cc1ccc(C(=O)NCCNC(=O)CCl)cc1 | -0.0475 | -0.159 | -1.49 (active) | -0.13 | -0.101 | -0.349 | -0.162 | -0.371 | -0.264 |
| O=C(CCl)N1CCOCC1C1CC1 (centres undefined) | -1.36 (active) | -0.209 | -0.299 | -0.527 | 0.16 | 0.635 | -0.181 | -0.865 | -0.313 |
| O=C(CCl)N1CCC(O)(Cc2ccc(F)cc2)C1 (centres undefined) | -0.581 | -0.456 | -0.845 | -0.133 | -0.189 | -0.0755 | -0.0952 | -0.135 | -0.233 |
| Cc1c(NC(=O)CCl)c(=O)n(-c2ccccc2)n1C | 0.0604 | -0.0623 | -1.12 (active) | -0.188 | 0.333 | -0.533 | -0.0746 | 0.11 | -0.0203 |
| Cl.O=C(CCl)N1CCC(Cc2nccs2)C1 (centres undefined) | 0.0161 | -0.494 | -0.428 | -0.176 | 0.0343 | -0.0526 | -0.388 | -0.386 | -0.302 |
| Cl.O=C(CCl)N1CCn2cncc2C1 | 0.285 | -0.224 | -0.163 | -0.0339 | 0.0971 | -0.433 | -0.000993 | 0.0549 | -0.214 |
| COc1cccc(CN(C)C(=O)CCl)c1 | -0.0162 | -0.781 | -2.68 (active) | 0.0528 | -0.0896 | -0.419 | 0.00861 | -0.462 | -0.999 |
| O=C(CCl)NC1CCC(C(F)(F)F)CC1 (centres undefined) | 0.187 | -0.373 | -1.11 (active) | -0.798 | -0.225 | -0.0674 | 0.207 | -0.576 | -0.288 |
| Cc1ccc(CC(NC(=O)CCl)c2ccccn2)cc1.Cl (centres undefined) | -0.831 | 0.249 | -0.525 | -0.0559 | 0.165 | -0.348 | -0.0206 | 0.0988 | -0.157 |
| Cc1ccc2nnc(CNC(=O)CCl)n2c1 | 0.205 | -0.0879 | -1.05 (active) | -0.17 | 0.00833 | 0.283 | 0.0976 | 0.0524 | 0.0162 |
| O=C(CCl)N1CCC(c2nc3ccccc3o2)CC1 | -0.377 | -0.627 | -1.64 (active) | -0.00792 | 0.264 | 0.258 | 0.109 | -0.417 | -0.841 |
| O=C(CCl)NCc1noc(C2CC2)n1 | 0.174 | -0.198 | -1.08 (active) | -0.262 | 0.143 | 0.00371 | -0.305 | -0.405 | -0.391 |
| O=C(CCl)N1CCC(C(=O)N2CCCCCC2)CC1 | 0.205 | -0.407 | -0.398 | -0.0762 | 0.0816 | -0.0217 | 0.0563 | -0.035 | -0.328 |
| O=C(CCl)N1CCCCCC1c1ncon1 (centres undefined) | 0.0534 | -0.268 | -0.409 | 0.0211 | 0.132 | 0.156 | 0.099 | -0.759 | -0.654 |
| CN1c2ccccc2C(NC(=O)CCl)CS1(=O)=O (centres undefined) | -0.325 | -0.142 | -2.33 (active) | -0.327 | 0.0135 | 0.147 | -0.0194 | -1.65 (active) | -0.14 |
| Cl.O=C(CCl)N[C@H]1C[C@@H](n2cccn2)C1 | -0.266 | -0.161 | -1.24 (active) | -0.862 | 0.149 | -0.138 | -0.581 | -0.0468 | -0.587 |
